One assay has as its target Albumin (Bos taurus) (UniProt P02769). Briefly: compounds binding labelled BSA control protein – biochemical, small-molecule microarray, Alexa647 label, 635/667 nm fluorescence, artefact control for SMM control protein annotation, profiling panel (AID 1118).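 Further: score merges 667 nm emission intensity and signal-to-noise per printed compound spot.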 Particulars: BSA-A647 binding, fluorescence 635 nm, higher = more signal.
Assay [1] can be described thus: probe aXIP binding to arrayed compounds – biochemical, NeuroSMM set, 635/667 nm fluorescence, primary screen (AID 1119).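 Further: probe is the protein aXip251-270 applied at 1 µg/mL to compound-printed slides; binding of probe to printed compounds measured as 667 nm fluorescence plus signal to noise.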 The following applies: small-molecule microarray, higher = more signal, called active from +8 up or from −8 down.
Assay [2] is described as follows: probe aNOTCH3 binding on compound microarray – biochemical, small-molecule microarray, 635/667 nm fluorescence, primary screen (AID 1120).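 Further: probe is a biotin-tagged antibody raised against NOTCH3 rather than NOTCH3 protein; score merges spot fluorescence near 667 nm with spot signal to noise.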 The following applies: higher = more signal.
Assay [3] can be described thus: probe aNOTCH2 binding on compound microarray – biochemical, small-molecule microarray, 635/667 nm fluorescence, primary screen (AID 1121).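 Further: score merges feature fluorescence read at 667 nm with its signal to noise.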 The following applies: higher = more signal.
In assay [4] the target is Carbonic anhydrase 2 (Homo sapiens) (UniProt P00918). Briefly: compounds binding carbonic anhydrase 2 – biochemical, small-molecule microarray, Alexa647-labelled CAII, profiling panel (AID 1122). The following applies: CAII-A647 binding fluorescence, higher = more signal.
Assay [5] can be described thus: COS7 lysate on small-molecule microarray, probe aHis, 635 nm (AID 1123).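 Further: z-score combines 667nm fluorescence intensity with signal-to-noise per printed compound spot.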 The following applies: COS7 cell lysate, fluorescence, higher = more signal.
A short description of assay [6]: probe aLAP1 signal on lysate-treated microarray – cell lysate, small-molecule microarray, COS7 lysate, primary screen (AID 1124).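 Further: lysate comes from COS7 cells expressing LAP1 and is applied at 0.3 µg/mL; score merges spot fluorescence near 667 nm with signal-to-noise over triplicate slides.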 The following applies: probe aLAP1, fluorescence, higher = more signal.
The subject of another assay is Sam68 (KHDRBS1). The assay is described as follows: compounds binding KHDRBS1 protein – biochemical, small-molecule microarray, 635 nm fluorescence, primary screen (AID 1125).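 Further: score merges 667 nm channel intensity with signal to noise over triplicate slides.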 The following applies: higher = more signal.
In assay [7] the test system is Chordin-like protein 2 (CHRDL2). The assay is described as follows: compounds binding chordin-like 2 – biochemical, small-molecule microarray, 635 nm fluorescence, primary screen (AID 1126).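 Further: printed compound slides probed with Chrdl2 protein at 4 µg/mL for 1 h at 4 C; score merges 667 nm emission intensity with signal to noise over three replicate slides.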 The following applies: fluorescence 635 nm, higher = more signal.
The target in assay [8] is Concanavalin-A (Canavalia ensiformis) (UniProt P02866). The assay is described as follows: compounds binding concanavalin A lectin – biochemical, small-molecule microarray, Alexa647 label, 635 nm, artefact control for SMM control protein annotation, primary screen (AID 1127).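 Further: z combines 667 nm emission intensity with signal-to-noise across three replicate slides.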 Particulars: ConA-A647 binding fluorescence, higher = more signal.
The nature of assay [9]: compounds binding Alexa647 anti-His antibody – biochemical, small-molecule microarray, 635 nm fluorescence, artefact control for SMM control protein annotation, primary screen (AID 1128).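 Further: score merges feature fluorescence with signal-to-noise for each printed compound spot.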 Particulars: higher = more signal.
Assay [10] deals with Human papillomavirus type 1a E7 protein (residues 1-88). The assay is described as follows: HPV1a E7 small-molecule binders, primary screen, biochemical, small-molecule microarray, residues 1-88, 635 nm (AID 1129). The following applies: small-molecule microarray binding, fluorescence 635 nm; higher = more signal.
Assay [11] concerns the target Focal adhesion kinase 1 (Homo sapiens) (UniProt Q05397). The assay is described as follows: PTK2 protein binding on printed compound slides – biochemical, small-molecule microarray, 635/667 nm fluorescence, BSA, DTT, primary screen (AID 1130).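 Further: composite of spot emission at 667 nm and signal to noise over triplicate slides.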 The following applies: 635 nm fluorescence, higher = more signal.
In assay [12] the test system is Fibrinogen (Alexa647-labelled). The assay is described as follows: Alexa647-fibrinogen binding to printed small molecules – biochemical, small-molecule microarray, 635/667 nm fluorescence, artefact control for SMM control-protein annotation, profiling panel (AID 1131).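 Further: z-score merges 667 nm fluorescence with per-spot signal-to-noise over triplicate slides.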 The following applies: fibrinogen-A647 binding fluorescence, higher = more signal.
Assay [13] deals with Follistatin (Homo sapiens) (UniProt P19883). Briefly: FST protein binding to printed compounds – biochemical, small-molecule microarray, 635/667 nm fluorescence, primary screen (AID 1132). Particulars: 635 nm fluorescence, higher = more signal.
Assay [14] deals with Fibroblast growth factor 2 (Homo sapiens) (UniProt P09038). The assay is described as follows: basic fibroblast growth factor binding to printed compounds – biochemical, small-molecule microarray, 635/667 nm fluorescence, primary screen (AID 1133). Particulars: FGF2, fluorescence 635/667, higher = more signal.
Assay [15] can be described thus: JC-1 mitochondrial potential readout, lung cancer cells – cell-based, A549, JC-1 fluorescence, basal, 24 h, 100 nL, profiling panel (AID 1138).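 Further: A549 lung adenocarcinoma cells under basal conditions with no added stimulus; test concentration not given here.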 The following applies: higher = more signal.
Another assay concerns Lefty1. The assay is described as follows: Lefty1 protein binding to printed compounds – biochemical, small-molecule microarray, 635/667 nm fluorescence, primary screen (AID 1139). Particulars: fluorescence 635/667, higher = more signal.
The subject of assay [16] is wheat germ agglutinin (Triticum aestivum), Alexa647-labelled. The assay is described as follows: Alexa647-WGA lectin binding to printed small molecules – biochemical, small-molecule microarray, 635/667 nm fluorescence, artefact control for SMM control-protein annotation, profiling panel (AID 1140).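 Further: score merges 667 nm feature emission with signal to noise over triplicate slides.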 The following applies: WGA-A647 binding, 635 nm fluorescence, higher = more signal.

In assay [17] the target is Luciferin 4-monooxygenase (Photinus pyralis) (UniProt P08659). The assay is described as follows: inhibition of purified Photinus pyralis luciferase – biochemical, luminescence, purified enzyme, 2006 set, primary screen (AID 1141).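 Further: cell-free assay with purified firefly luciferase at 100 ng per well in PBS; test concentration not given here.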 The following applies: purified firefly luciferase, SteadyGlo luminescence, 30 min; higher = more signal, called active from +8 up or from −8 down.

The source made the active and inactive calls.

Chain of Fibroblast growth factor 2 (Homo sapiens) (P09038 whole entry, looked up): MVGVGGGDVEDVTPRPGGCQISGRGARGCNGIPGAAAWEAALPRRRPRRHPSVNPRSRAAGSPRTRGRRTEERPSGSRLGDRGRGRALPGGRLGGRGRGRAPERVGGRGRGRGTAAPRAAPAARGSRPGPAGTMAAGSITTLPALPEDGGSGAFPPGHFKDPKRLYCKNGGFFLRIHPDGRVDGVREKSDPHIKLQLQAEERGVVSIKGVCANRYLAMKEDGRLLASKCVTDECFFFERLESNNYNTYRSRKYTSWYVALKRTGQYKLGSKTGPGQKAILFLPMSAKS
Chain of Albumin (Bos taurus) (P02769 whole entry, looked up): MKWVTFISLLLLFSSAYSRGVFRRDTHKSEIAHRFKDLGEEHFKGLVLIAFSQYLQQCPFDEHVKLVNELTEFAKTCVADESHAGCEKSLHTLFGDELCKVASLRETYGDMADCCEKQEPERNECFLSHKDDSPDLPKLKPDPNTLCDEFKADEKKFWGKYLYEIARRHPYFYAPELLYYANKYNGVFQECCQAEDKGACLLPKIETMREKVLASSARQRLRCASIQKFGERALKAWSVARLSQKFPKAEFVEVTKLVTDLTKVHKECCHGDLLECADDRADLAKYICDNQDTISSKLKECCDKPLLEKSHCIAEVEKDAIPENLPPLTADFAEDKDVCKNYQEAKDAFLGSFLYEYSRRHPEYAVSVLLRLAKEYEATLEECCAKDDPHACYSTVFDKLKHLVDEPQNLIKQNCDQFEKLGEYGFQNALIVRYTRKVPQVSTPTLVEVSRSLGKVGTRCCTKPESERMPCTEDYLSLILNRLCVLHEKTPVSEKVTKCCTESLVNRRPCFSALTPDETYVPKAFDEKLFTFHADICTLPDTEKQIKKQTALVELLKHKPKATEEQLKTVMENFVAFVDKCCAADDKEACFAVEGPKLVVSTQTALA
Chain of Concanavalin-A (Canavalia ensiformis) (P02866 whole entry, looked up): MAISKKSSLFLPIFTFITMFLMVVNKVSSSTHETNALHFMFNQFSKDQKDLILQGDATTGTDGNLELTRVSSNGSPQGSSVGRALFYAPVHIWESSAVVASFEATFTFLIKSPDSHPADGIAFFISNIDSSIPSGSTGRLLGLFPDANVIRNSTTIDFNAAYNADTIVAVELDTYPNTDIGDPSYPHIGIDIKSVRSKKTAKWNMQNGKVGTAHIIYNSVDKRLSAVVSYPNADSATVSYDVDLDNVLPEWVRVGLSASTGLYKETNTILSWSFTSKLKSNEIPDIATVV
Chain of Focal adhesion kinase 1 (Homo sapiens) (Q05397 whole entry, looked up): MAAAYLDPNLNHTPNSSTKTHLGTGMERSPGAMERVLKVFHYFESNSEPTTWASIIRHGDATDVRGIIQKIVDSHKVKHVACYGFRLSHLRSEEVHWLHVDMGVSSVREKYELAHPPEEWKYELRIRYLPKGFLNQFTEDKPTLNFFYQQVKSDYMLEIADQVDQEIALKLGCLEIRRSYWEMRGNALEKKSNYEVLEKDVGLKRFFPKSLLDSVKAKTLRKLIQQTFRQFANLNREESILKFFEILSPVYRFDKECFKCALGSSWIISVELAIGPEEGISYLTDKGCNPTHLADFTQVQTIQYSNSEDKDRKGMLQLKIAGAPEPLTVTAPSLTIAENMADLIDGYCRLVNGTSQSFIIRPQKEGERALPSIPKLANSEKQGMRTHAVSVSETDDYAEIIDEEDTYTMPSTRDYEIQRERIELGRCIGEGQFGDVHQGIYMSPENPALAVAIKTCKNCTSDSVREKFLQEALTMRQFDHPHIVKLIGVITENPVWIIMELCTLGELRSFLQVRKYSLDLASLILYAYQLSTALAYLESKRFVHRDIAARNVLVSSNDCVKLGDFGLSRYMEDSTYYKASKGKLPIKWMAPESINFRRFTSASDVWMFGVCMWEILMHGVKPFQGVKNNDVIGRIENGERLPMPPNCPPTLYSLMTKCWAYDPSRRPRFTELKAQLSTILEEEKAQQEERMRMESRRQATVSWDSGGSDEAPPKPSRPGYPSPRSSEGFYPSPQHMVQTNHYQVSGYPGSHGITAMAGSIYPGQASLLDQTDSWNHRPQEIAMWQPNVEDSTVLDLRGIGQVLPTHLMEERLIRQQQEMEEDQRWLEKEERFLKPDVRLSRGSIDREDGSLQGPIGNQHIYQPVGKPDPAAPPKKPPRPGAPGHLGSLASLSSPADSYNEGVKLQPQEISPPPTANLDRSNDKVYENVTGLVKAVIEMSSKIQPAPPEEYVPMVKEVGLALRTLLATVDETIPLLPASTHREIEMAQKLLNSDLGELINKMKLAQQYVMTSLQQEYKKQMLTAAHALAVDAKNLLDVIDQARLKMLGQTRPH
Chain of Luciferin 4-monooxygenase (Photinus pyralis) (P08659 whole entry, looked up): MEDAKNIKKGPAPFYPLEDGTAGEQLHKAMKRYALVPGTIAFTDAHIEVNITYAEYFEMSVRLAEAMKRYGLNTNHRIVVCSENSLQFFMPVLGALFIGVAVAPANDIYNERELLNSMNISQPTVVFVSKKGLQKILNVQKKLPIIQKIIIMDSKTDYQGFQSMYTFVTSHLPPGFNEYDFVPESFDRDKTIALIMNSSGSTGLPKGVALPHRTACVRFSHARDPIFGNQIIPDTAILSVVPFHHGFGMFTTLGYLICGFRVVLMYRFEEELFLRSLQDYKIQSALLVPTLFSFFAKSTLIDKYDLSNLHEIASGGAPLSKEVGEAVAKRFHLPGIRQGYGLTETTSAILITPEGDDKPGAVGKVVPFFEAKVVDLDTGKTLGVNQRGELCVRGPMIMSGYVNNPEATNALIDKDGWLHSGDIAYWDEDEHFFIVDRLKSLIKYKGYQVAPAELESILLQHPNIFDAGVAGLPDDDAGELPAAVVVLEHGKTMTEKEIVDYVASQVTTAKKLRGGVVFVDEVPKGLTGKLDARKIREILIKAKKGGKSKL
Chain of Follistatin (Homo sapiens) (P19883 whole entry, looked up): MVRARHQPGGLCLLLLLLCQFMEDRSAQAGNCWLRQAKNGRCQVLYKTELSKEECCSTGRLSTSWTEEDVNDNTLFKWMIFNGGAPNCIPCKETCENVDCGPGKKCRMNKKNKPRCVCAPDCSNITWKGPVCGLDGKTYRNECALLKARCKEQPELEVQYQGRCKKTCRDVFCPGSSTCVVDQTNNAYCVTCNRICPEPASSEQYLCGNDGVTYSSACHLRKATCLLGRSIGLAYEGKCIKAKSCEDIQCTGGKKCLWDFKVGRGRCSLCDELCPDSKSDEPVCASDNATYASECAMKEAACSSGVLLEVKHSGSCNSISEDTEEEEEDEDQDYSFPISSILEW

For the compound `O=C(c1ccccc1)N1C(=O)[C@@]2(Cc3ccccc31)N=C(c1ccc(OCCCO)cc1)O[C@H]2c1ccccc1`, the composite z-score with Albumin (Bos taurus) was -0.85; in assay [2], 0.33; in [3], 0.14; in [4], 0.575; in assay [5], 2.41; in assay [6], 1.22. Besides, the composite z-score was 1.31 with Sam68 (KHDRBS1); 0.897 in assay [7]; 1.14 in assay [8]; 1.39 in [9]; 1.21 in [10]; 1.23 in assay [11]. In addition, the composite z-score came out at 0.657 in assay [12]; 1.4 in assay [13]; 1.45 in assay [14]; 0.856 in the assay with Lefty1; 0.811 in [16]. For the same compound, the composite Z-score in assay [1] is 0.718 (inactive). Moreover, the z-score is -1.02 in assay [15] and -1.14 (inactive) in assay [17].
`Oc1ccc2cc[n+](Cc3sc4ccccc4c3Cl)cc2c1`: the composite z-score with Albumin (Bos taurus) was -0.49; in assay [2] it was 0.0854; in [3], -0.0694; in assay [4], 0.888; in assay [5], 2.88; in assay [6], 1.07. The composite z-score was -0.702 with Sam68 (KHDRBS1); 0.617 in assay [7]; 0.376 in assay [8]; -0.146 in assay [9]; -0.537 in [10]; 0.703 in assay [11]. Besides, the composite z-score in [12] was -0.462; in assay [13], 1.33; in assay [14], 0.567; with Lefty1, 0.506; in assay [16], 1.14. Moreover, the composite Z-score in assay [1] is 0.598 (inactive). In addition, the z-score was -0.832 in assay [15] and -0.226 (inactive) in [17].
As for `O=C1NC(=O)C2C1C=CC(C(O)c1cc(C(F)(F)F)cc(C(F)(F)F)c1)N2Nc1ccccn1` (stereo not given), the composite z-score in the assay with Albumin (Bos taurus) is 0.0063; in [2], -0.0972; in assay [3], -0.0486; in [4], 0.673; in assay [5] it was 2.15; in assay [6], 0.536. The composite z-score in the assay on Sam68 (KHDRBS1) was determined as 0.079; in assay [7], 0.673; in assay [8] it was 0.297; in assay [9], 0.191; in [10], 0.289; in assay [11], 0.187. In addition, the composite z-score was determined as 0.604 in [12]; 0.89 in assay [13]; 0.047 in assay [14]; 0.187 with Lefty1; 0.574 in assay [16]. Moreover, the composite Z-score in assay [1] was 0.416 (inactive). The z-score in assay [15] is 0.456; in [17], 0.0198 (inactive).
With `O=C1C[C@]2(c3ccc([N+](=O)[O-])cc3)C(=O)N(CC(F)(F)F)c3cc(CO)ccc3[C@H]2N1C1CCCCC1`, the composite z-score with Albumin (Bos taurus) is -0.749; in assay [2], -0.125; in assay [3], -0.112; in assay [4], -0.634; in assay [5], 0.0971; in assay [6], 0.206. In addition, the composite z-score in the assay with Sam68 (KHDRBS1) was -0.686; in assay [7], -1.26; in assay [8] it was -0.546; in assay [9], -1.55; in assay [10] it was -0.15; in assay [11], 0.114. Besides, the composite z-score in [12] was -0.603; in [13], -1.13; in [14] it was -0.808; with Lefty1 it was -1.44; in assay [16], -0.288. For the same compound, the composite Z-score in [1] was -0.0774 (inactive). For the same compound, the z-score in [15] was 0.673; in assay [17], -1 (inactive).
On to `CC(C)N1C(=O)c2ccccc2[C@](C)(C(=O)NCCN2CCOCC2)[C@@H]1c1ccc(CO)cc1`, for which the composite z-score with Albumin (Bos taurus) was 0.406; in assay [2] it was -0.0697; in assay [3] it was -0.195; in [4], 0.766; in assay [5], 2.48; in assay [6], 0.385. The composite z-score in the assay on Sam68 (KHDRBS1) was 0.359; in assay [7], -1.12; in [8], -0.0721; in [9] it was -0.293; in [10], -0.0941; in assay [11], 0.356. Moreover, the composite z-score was -0.726 in assay [12]; 0.897 in assay [13]; -0.574 in assay [14]; -0.117 with Lefty1; -0.489 in [16]. Further, the composite Z-score in [1] was -0.523 (inactive). Besides, the z-score in [15] is -0.662; in assay [17], -0.265 (inactive).
